This is part of a sample that, as a whole, favours compounds with a hit. Of some 83,000 tested, about 20% had one in any assay.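 The test compound was applied at a single concentration to cells in 96-well plates for 48 hours, and percent growth was recorded.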 Unmarked numbers belong to inactive results. Calls of active or inactive are those of the source. How the source made its calls: active means growth percent below 10; inactive means the rest.
Legend:
Experiment in all cases: NCI-60 one-dose screen, 48 h (100 = growth as untreated, 0 = no growth, -100 = all killed)
Details in all cases: 10 µM unless noted
[1] = system: DU-145 prostate
[2] = system: K-562 leukemia
[3] = system: MDA-MB-231 breast
[4] = system: RXF 393 renal
[5] = system: SF-268 CNS
[6] = system: SF-295 CNS
[7] = system: SF-539 CNS
[8] = system: UACC-257 melanoma
[9] = system: M14 melanoma
[10] = system: HCT-15 colon
[11] = system: HT29 colon
[12] = system: SNB-75 CNS
[13] = system: SNB-19 CNS
[14] = system: U251 CNS
[15] = system: PC-3 prostate
[16] = system: SK-MEL-5 melanoma
[17] = system: UACC-62 melanoma
[18] = system: LOX IMVI melanoma
[19] = system: SK-MEL-28 melanoma
[20] = system: MALME-3M melanoma

| Structure (SMILES) | growth [1] [%] | growth [2] | growth [3] | growth [4] | growth [5] | growth [6] | growth [7] | growth [8] | growth [9] | growth [10] | growth [11] | growth [12] | growth [13] [%] | growth [14] [%] | growth [15] | growth [16] | growth [17] | growth [18] | growth [19] | growth [20] [%] |
| --- | --- | --- | --- | --- | --- | --- | --- | --- | --- | --- | --- | --- | --- | --- | --- | --- | --- | --- | --- | --- |
| C[C@@H](c1ccc2c(c1)[nH]c1ccc(Cl)cc12)c1nc2ccccc2[nH]1 | 103 | 82% | 88.1% | 105% | 87.3% | 93.5% | 98.7% | 106% | 111% | 96% | 98% | 62.4% | 92 | 98.4 | 91.3% | 95.3% | 85.9% | 88.2% | 112% |  |
| O=C(N/N=C\c1ccc(-c2ccc(Br)cc2)o1)c1cc2oc(-c3cccc(C(F)(F)F)c3)cc2[nH]1 | 126 | 90.2% | 111% |  | 87.7% |  | 97.9% | -48.2% (active) | 117% | 84.5% | 110% | 72.3% | 97.9 | 84.1 | 102% | 102% | 108% | 86% | 81.5% | 97.1 |
| O=c1oc2ccc3ccccc3c2cc1-c1ccnc2[nH]c(=S)[nH]c(=O)c12 | 106 | 93.4% | 87.4% | 118% | 98.7% | 101% | 103% | 98.9% | 105% | 105% | 95.3% |  | 95 | 98.5 | 93% | 97.8% | 88.2% | 93.1% | 105% |  |
| O=C1OC(c2ccc(-c3ccccc3)cc2)=C/C1=C/c1c2ccccc2cc2ccccc12 | 121 | 93.3% | 98.5% |  | 95.9% |  | 110% | -47.9% (active) | 108% | 74.8% | 103% | 78.7% | 94.1 | 98 | 98.5% | 104% | 99.3% | 95.8% | 87.7% | 113 |
| COC(=O)Nc1nc2ccc(C(=O)c3ccccc3N(C)C3COC3)cc2[nH]1 | 33.7 |  | 55.2% |  | 45.7% | 14.3% | 9.06% (active) | 37.9% | 12.8% | 23.5% | 9.07% (active) | 16.4% | 37.8 | 21.4 | 23% | 22.6% | 27% | 30.8% | 63.6% | 58.8 |
| Cc1c(C(N)=O)sc2c1c(=O)n(Cc1ccccc1)c1nnc(S(C)(=O)=O)n21 | 101 |  | 101% | 49.3% | 96.7% | 89.4% |  | 80.8% |  | 96.1% | 88.2% | 94.4% | 93.2 | 98.7 | 47.8% | 74.8% | 78.1% | 81.2% | 96.2% | 92.4 |
| COc1cc(-c2nc(/C=C3/C(=O)Nc4ccccc43)c3ccccn23)cc(OC)c1OC |  | 52.2% | 40.7% | 76.2% | 47% | 92% | 83.6% | 70.8% | 77.6% |  | 62.5% | 106% | 90.7 | 91.6 | 57.8% | 51.6% | 72.7% | 72.3% | 63% | 74.4 |
| COc1ccc(-c2cn3ccnc3c(-c3ccc4ncn(C5CCCCC5)c4c3)n2)cc1 | 18.2 | 7.96% (active) | 28.9% | -8.48% (active) | 50.1% | 7.49% (active) | -43.4% (active) | 73.7% |  | 21.2% | 7.49% (active) | -26.3% (active) | 31.6 | 19.1 | 4.78% (active) | 7.7% (active) | 34.8% | 30.4% | 52.3% |  |
| COc1ccc2c(c1)/C(=C/c1c(-c3cc(OC)c(OC)c(OC)c3)nc3sccn13)C(=O)N2 | 88 | 87.3% | 66.1% | 82.4% | 107% | 93.2% | 91.9% | 101% |  | 99.5% | 108% | 78.3% | 97.1 | 96.3 | 85% | 81.8% | 92.5% | 98.3% | 98.8% |  |
| Cc1ccc(C(=O)NN)cc1 |  | 91.6% |  | 103% |  | 111% | 114% |  |  | 102% | 111% | 94.5% |  |  | 109% | 108% |  | 96.5% | 109% | 117 |
| COc1ccc(Cn2cc3c(c2-c2ccc(OC)cc2)CCc2cnoc2-3)cc1 | 10.5 | 14.7% | 8.41% (active) | -1.78% (active) | 30.5% |  | -28% (active) | 65.2% | 1.32% (active) | 14.2% | 7.18% (active) | 11.4% | 45.5 | 24 | 24.8% | 10.6% | 44% | 32.2% | 51.2% |  |
| CC(C)OC(=O)[C@H](C)N[P@@](=O)(OC[C@@]1(C)O[C@@H](n2cc(F)c(N)nc2=O)C[C@@H]1O[P@](=O)(N[C@@H](C)C(=O)OC(C)C)Oc1ccccc1)Oc1ccccc1 | 103 |  | 119% |  | 54% | 103% | 63.3% | 92.6% | 91.6% | 106% | 86% | 78.3% | 73.8 | 93.2 | 71.4% | 90.6% | 99.3% | 80.8% | 93.5% | 91.1 |
| COc1ccc(Cn2cc3c(c2-c2ccccc2)CCc2cnoc2-3)cc1OC | 21.3 | 14.1% | 35% | 13.1% | 47.1% |  | -22.1% (active) | 61.9% | 30.5% | 32% | 16.5% | -11.1% (active) | 50.3 | 36.8 | 26.5% | 10.5% | 48.7% | 43.3% | 58.6% |  |
| CCOC(=O)NNc1[nH]c(-c2ccc(OC)cc2)cc1C#N | 108 | 68.9% | 89.8% | 96% | 103% | 111% | 94.3% | 92.5% |  | 107% | 132% | 124% | 98.6 | 98.2 | 99% | 88.9% | 76.1% | 91.6% | 182% |  |
| CC([C@H]1CC=C2C3CCC4=C[C@@H](N(C)C)CC[C@]4(C)C3CC[C@@]21C)N(C)C (some centres undefined) | 57 |  | -6.46% (active) |  | 2.29% (active) | -86.8% (active) | 4.25% (active) | 17.9% | -56.8% (active) | -20.7% (active) | -18.3% (active) | 32.4% | 79.7 | 31.5 | 42.3% | 23.6% | -58.3% (active) | -46.5% (active) | -33.6% (active) | 83.9 |
| CCCCCCCCCCCCCCCCC(=O)O.CCCCCCCCCCCCCCCCCC(=O)O.CCCCCCCCCCCCCCCCCC(=O)O.CCCCCCCCCCCCCCCCCC(=O)O.CCCCCCCCCCCCCCCCCC(=O)O.CO[CH-]OC12COC1CC(O)C1(C)C(O)C(OC(C)O)C3=C(C)C(OC(=O)C(O)C([NH-])c4ccccc4)CC(O)(C(OC(=O)c4ccccc4)C21)C3(C)C.[Cu+].[Zn].[Zn].[Zn].[Zn].[Zn] (centres undefined) |  | 8.31% (active) | 13.8% | 24.3% | 47.6% | 16.5% |  | 80.6% | 35.5% | 20.5% | 12% |  | 29.6 | 33.6 | 30.5% | 38.4% | 42.8% | 39.4% | 80.4% | 69.5 |
| CCS(=O)(=O)OCCO[C@H]1Cc2cc3ccc(=O)oc3cc2OC1(C)C | 103 |  | 115% |  | 98.9% | 101% | 100% | 97.8% | 104% | 109% | 101% | 101% | 105 | 96.7 | 101% | 101% | 102% | 109% | 116% | 105 |
